BAZ2B block: BAZ2B (human) inhibition; AlphaScreen BAZ2B-H3K14Ac peptide displacement; Potency, µM (series often up to 114 µM), without a hit: at the top dose activity change, negative = inhibition, hits mostly inhibitors; hit rate 4.4% among 360,000; note: % is set by controls: 0 for no effect and ±100 for the full control effect; nearly all actives have a fitted effect of over 60% in size
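Inhibition is scored as reduced AlphaScreen emission. The BAZ2B/b-H3(5-23)K14Ac complex (50 nM each) in PBS pH 7.4, 0.01% Tween-20 meets compound (up to 110 uM) for 30 min at RT before bead addition.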
G9a inh: blocks human histone lysine methyltransferase G9a | G9a H3K9 monomethylation, AlphaScreen, 2 h | hit rate 8.8% among 350,000 | Potency, µM (doses to about 102 µM), for inactives: at the top dose activity, negative = inhibition, hits mostly inhibitors | AID 504332 | Q96KQ7; note: % is set by controls: 0 for no effect and ±100 for the full control effect; nearly all actives have a fitted effect of over 75% in size
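Chemiluminescent proximity detection of H3K9 monomethylation, read after 10 min bead incubation in the dark. Reaction: 20 nM G9a, 500 nM biotin-H3K9 peptide, 20 uM SAM cofactor, 2 h, room temperature, following 15 min enzyme-compound preincubation.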
HP1b chromo inh: blocks HP1-beta chromodomain binding to methylated histone tails. P83916. AlphaScreen HP1-beta / biotin-H3K9me3 peptide binding. Potency, µM (series often up to 114 µM), for inactives: at the top dose activity change, negative = inhibition, hits mostly inhibitors. AID 540317. hit rate 0.56% among 390,000; note: nearly all actives have a fitted effect of over 70% in size
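AlphaScreen: HP1-beta (50 nM) preformed 30 min with biotin-H3(1-18)K9me3 peptide (50 nM) in PBS pH 7.4, 0.01% Tween-20. Compound added for 30 min at RT, then streptavidin donor/nickel chelate acceptor beads (10 ug/mL) for 30 min.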
GLS inhibitor: glutaminase GLS (human) inhibition; O94925; GLS enzymatic activity, qHTS titration; Potency, µM (doses to about 45.5 µM), for inactives: at the top dose activity change, negative = inhibition, most hits filed as inhibitors; hit rate 0.21% among 410,000; note: % is set by controls: 0 for no effect and ±100 for the full control effect
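Enzyme dispensed in phosphate buffer (45 mM, pH 8.2, 0.02% Tween-20), compounds pinned in, then 1 mM L-glutamine solution and the glutamate oxidase–HRP–Amplex Red mix added; fluorescence read immediately and again after 30 min at room temperature.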
JMJD2A Tudor inh: JMJD2A Tudor domain (human) inhibition | Potency, µM (doses to about 114 µM), without a hit: at the highest dose activity change, negative = inhibition, hits mostly inhibitors | AlphaScreen JMJD2A-Tudor / H3K4me3 peptide binding | hit rate 4.4% among 390,000; note: % is set by controls: 0 for no effect and ±100 for the full control effect; nearly all actives have a fitted effect of over 50% in size
An asterisk follows results filed as active; u = inconclusive; x = no result shown; ! = a repeat was not active; [ ] = another dose, or the depositor's remark. This is a sample that favours compounds with a hit; in the whole collection about 10% have one here. Calls come from the whole dose curve; as a rule, active = well fitted curve in the direction sought with a large enough effect; inconclusive = small, poorly fitted or top-dose-only effect, or another doubt; inactive = no such curve, though single readings can be large; an effect the other way counts as inactive or inconclusive. Potency is the fitted concentration of half-maximal effect.

SMILES	BAZ2B block	G9a inh	HP1b chromo inh	GLS inhibitor	JMJD2A Tudor inh
Cc1cccc(OCC(=O)N2CCN(Cc3cccnc3)CC2)c1	u	-0.3%	u	7.3%	2.82µM*
Cn1cc(/C=C2\C(=O)NC(=O)N(c3ccccc3)C2=O)c2ccccc21	-21.3%	-1.1%	137.4%	u	-31.5%
O=C(NC(=C(Cl)Cl)P(=O)(c1ccccc1)c1ccccc1)c1ccccc1	9.9%	7.2%[59 µM]	21.6%	1.5%	-11.9%
CCOc1ccc(Nc2c(S(=O)(=O)c3ccc(C)cc3)cnc3ccc(F)cc23)cc1	-37.3%	10µM*	4.9%	-10.7%	-30.5%
CCCC1COC(Cn2cncn2)(c2ccc(Cl)cc2Cl)O1 (centres undefined)	-36.8%	-6.9%	47.6%	-0.5%	-18.3%[57.1 µM]
O=C(Cc1ccccc1)N1CCN(CC2CC3C=CC2C3)CC1 (centres undefined)	31.6µM*	u	50.1µM*	0.4%	4.47µM*
CNc1cc(Cl)c2nonc2c1[N+](=O)[O-]	-31.3%	25.1µM*	-14.3%	0.1%	-23.4%
CCOc1cc(-c2ccc(N)c(OCC)c2)ccc1N	14.1µM*	u	8.91µM*	u	u
CC(C)C[C@H]1C(=O)N2CCC[C@H]2[C@]2(O)O[C@](NC(=O)[C@@H]3C=C4c5cccc6[nH]c(Br)c(c56)C[C@H]4N(C)C3)(C(C)C)C(=O)N12	x	23.8µM*	x	x	x
[Cl-].[Cl-].[Hg+2]	x	1.26µM*	x	-109.1%	x
O=C(Nc1ccc(Cl)cc1)O/N=C(\c1ccccc1)c1ccccn1	14.1µM*	u	22.7%	30.7%	10µM*
O=C1CC=C2C3CC4N(CCC45c4ccccc4N1C25)CC3=CCO (centres undefined)	x	x	33.6%	3.3%	-7.6%
O=c1oc(Cl)c(Cl)c2ccccc12	u	6.7µM*	-10.6%	27.8%	u
O=C1NC(=O)C(=Cc2c(Cl)cccc2Cl)C(=O)N1	x	x	47.2%	-3.3%	-6.2%
Cc1cccc(N2C(=O)NC(=O)/C(=C/c3ccc([N+](=O)[O-])o3)C2=O)c1	22.4µM*	u	u	7.08µM*	20µM*
CCOC(=O)C1=C(N)OC2=C(C(=O)CCC2)C12C(=O)N(CC(N)=O)c1ccccc12 (centres undefined)	4.7%	x	67.1%	-13.4%	6.6%
[O-]C1=N/[N+](=C/c2ccc(Cl)cc2)CC1	11.1%	8.91µM*	25.5%	38.3%	-10.3%
COc1ccc2[nH]c(C)c(CCNCc3cn(C)c4ccccc34)c2c1	17.8µM*	7.08µM*	-60.4%	21.9%	3.16µM*
COc1ccc(CN2C(=O)NC(=O)/C(=C\c3cccc(OC)c3OC)C2=O)cc1	u	u	11.1%	-7.9%	56.2µM*
Nc1ncnc2c1ncn2[C@@H]1O[C@H](COP(=O)(O)CP(=O)(O)O)[C@@H](O)[C@H]1O	x	38.2%[59 µM]	19.6%	-7.2%	79.4µM*
Cc1ccc(NC(=S)NCCc2cnc[nH]2)cc1C	-15.7%	-13.5%[59 µM]	23.4%	7.0%	-13.3%
NCCCN1CCN(c2ccccc2)CC1	19.6%	x	-26.6%	0.0%	u
O=C(Nc1ccccc1)N1CCC2(CC1)CCN(C(=O)Oc1ccccc1)CC2	x	-12.7%[12.7 µM]	x	x	x
COC(=O)CC(NC(=S)N1CC2C[C@@H](C1)Cn1c2cccc1=O)C(=O)OC (some centres undefined)	-2.8%	-3.5%	36.4%	-5.7%	5.0%
CC(C)[C@@]1(NC(=O)[C@H]2C[C@H]3c4cccc5[nH]cc(c45)C[C@@H]3N(C)C2)O[C@]2(O)[C@H]3CCCN3C(=O)CN2C1=O (tested in a mixture with another compound)	x	x	x	7.7%	x
SMILES	BAZ2B block	G9a inh	HP1b chromo inh	GLS inhibitor	JMJD2A Tudor inh
CC(=NCCO)c1c(O)n(C)c(=O)n(C)c1=O	0.0%	28.9%	19.5%	-1.8%	1.8%
O=C(O)CP(=O)(O)c1ccc(Cl)cc1	-35.6%	50.1µM*	28.6%	-11.7%	39.8µM*
CCOc1ccccc1-n1c(O)c(C=Nc2c(C)n(C)n(-c3ccccc3)c2=O)c(=O)[nH]c1=O	4.1%	u	11.6%	-11.0%	-1.1%
CC/C(CC(c1ccccc1)c1c(O)c2ccccc2oc1=O)=N\NC(N)=S (centres undefined)	-0.8%	-5.7%[59 µM]	u	9.6%	3.16µM*
Cc1ccc(N2C(=O)NC(=O)/C(=C\C=C\c3ccco3)C2=O)cc1	-33.3%	35.5µM*	13.9%	11.7%	-23.9%
Cc1ccc(-n2c(O)c(/C=N/N3CCCCCC3)c(=O)[nH]c2=O)cc1C	-3.6%	u	4.7%	0.0%	-12.1%
COc1cc(OC)c(OC)cc1CN1CCN(C(=O)Cc2ccccc2)CC1	u	7.94µM*	u	0.5%	17.8µM*
Fc1cccc(C2NCCc3[nH]cnc32)c1 (centres undefined)	9.0%	32.7%[59 µM]	32.1%	7.8%	-7.0%
O=C(Cn1c(=O)n(CC2CCC(C(=O)NCCc3ccccc3)CC2)c(=O)c2ccccc21)Nc1cccc(F)c1 (centres undefined)	-0.9%	-6.1%[59 µM]	10.6%	-0.6%	56.2µM*
COC(=O)C1=C(c2cccc(C#N)c2)C[C@@H]2CC[C@H]1N2C(=O)N1CCC(C)CC1	1.0%	2.7%[2.33 µM]	108.7%	-3.4%	-12.9%
CC(C)(COC(=O)C(c1ccccc1)c1ccccc1)CN1CCOCC1	x	x	81.9%	-7.4%	106.3%
CCN(CC)c1ccc(C=C2C(=O)NC(=S)NC2=O)cc1	50.1µM*	7.94µM*	u	u	44.7µM*
CCCCn1c(O)c(C(C)=NCCN2CCCCC2)c(=O)[nH]c1=O	-2.2%	28.2µM*	16.3%	18.6%	-20.0%
CSc1ccc(CN2CCN(Cc3ccccc3Cl)CC2)cc1	17.8µM*	4.47µM*	u	-1.2%	5.01µM*
O=C1NCN(c2ccccc2)C12CCN(CC1COc3ccccc3O1)CC2 (centres undefined)	x	38.6%[59 µM]	x	17.0%	x
CCCCn1c(O)c(/C=C/C=Nc2ccccc2)c(=O)[nH]c1=O	7.3%	u	44.8%	5.4%	-14.1%
CC(N)C(=O)NC1C2C(=C(O)CC(O)C2O)C(=O)OC1(C)C(Cl)Cl (centres undefined)	x	x	-10.3%	15.1%	25.1µM*
C=C1C(=O)OC2CC(C)C3C=CC(=O)C3(C)C(O)C12 (centres undefined)	x	x	35.3%	-0.6%	-9.0%
Cc1ccc(-n2c(C)cc(/C=C3/C(=O)NC(=O)N(C)C3=O)c2C)cc1	-4.5%	u	57.8%	-0.8%	-22.8%
Cc1ccc2c(c1)CC1(CN2C)C(=O)NC(=O)N(CCC2=CCCCC2)C1=O (centres undefined)	-30.8%	10µM*	32.0%	5.4%	-12.8%
CC(C)(C)N1C(=O)NC(=O)/C(=C\c2ccc3c(c2)CCN3CCCCl)C1=O	u	39.8µM*	u	0.0%	39.8µM*
O=C(CN1CCN(C(=O)COc2cccc(F)c2)CC1)Nc1ccc(Cl)c(C(F)(F)F)c1	u	u	43.1%	-7.8%	-11.1%
Cc1ccc(/C=C2/C(=O)NC(=O)N(CCc3ccc(F)cc3)C2=O)s1	0.5%	-21.6%[59 µM]	31.9%	2.3%	u

Compound activity as filed in PubChem BioAssay.
